This note sets out measurements from PubChem BioAssay AID1851 (National Center for Advancing Translational Sciences (NCATS), 2009).

SMILES strings stand for the structures. In all, about 16,000 compounds went through this assay and about 5,700 (36%) were called active. Roughly 24% stayed inconclusive and do not appear here. The list shows a part of the results. A number with no mark means an inactive call. The call rests on the fitted dose curve; in most records, active means well fitted curve in the direction sought with a large enough effect; inconclusive means small, poorly fitted or top-dose-only effect, or effect the other way; inactive means no such curve, though single readings can be large or run the other way.
On the % scale 0 is the no-effect control and ±100 the full control effect.

For this assay, the target named is Cytochrome P450 1A2 (Homo sapiens) (UniProt P05177). Nature of the assay: Cytochrome panel assay with activity outcomes. To be noted: recombinant CYP, pro-luciferin dealkylation, luminescence, p450-cyp1a2; series mostly up to 57.1 µM; activity, negative = inhibition: at the top concentration.
Cytochrome P450 1A2 (Homo sapiens), sequence (P05177 whole entry, looked up): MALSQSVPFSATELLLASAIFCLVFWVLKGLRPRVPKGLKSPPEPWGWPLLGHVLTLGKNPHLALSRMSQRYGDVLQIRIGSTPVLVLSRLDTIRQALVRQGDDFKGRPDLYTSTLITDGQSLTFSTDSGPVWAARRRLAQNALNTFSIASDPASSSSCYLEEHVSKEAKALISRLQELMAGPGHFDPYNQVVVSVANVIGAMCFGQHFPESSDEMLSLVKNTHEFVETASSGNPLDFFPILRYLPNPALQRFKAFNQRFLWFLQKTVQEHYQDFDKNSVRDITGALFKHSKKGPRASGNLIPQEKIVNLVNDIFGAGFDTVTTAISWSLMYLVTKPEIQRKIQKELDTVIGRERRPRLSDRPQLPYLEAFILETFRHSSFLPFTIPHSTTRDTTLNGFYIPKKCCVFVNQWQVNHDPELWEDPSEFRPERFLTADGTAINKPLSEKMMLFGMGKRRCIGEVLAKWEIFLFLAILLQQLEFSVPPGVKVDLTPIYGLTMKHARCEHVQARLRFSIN
Consider `CCCn1nc2cc(C(=O)NC3CCCc4ccccc43)ccc2c1OCC` (stereo unspecified), for which the “activity, negative = inhibition” value is -25.1%. Take `COc1ccc(NC(=O)CN(C)S(=O)(=O)c2ccc(Cl)cc2)c([N+](=O)[O-])c1`: the “activity, negative = inhibition” value is -11.6%. Take `CCOc1ccc(OCC)c(-c2c(=O)n(OCc3ccc(C(C)(C)C)cc3)c3ccccc3[n+]2[O-])c1`: the “activity, negative = inhibition” value was -19%.

Consider `Cc1ccc2c(c1)N(CC(=O)NCc1cccs1)C(=O)C(C)O2` (stereo unspecified), for which the AC50 is 5.01 µM (active). The same measure, in the same setting: to `COCCn1c(=O)c(-c2cn(C)c3ccccc23)nc2cncnc21` belongs 0.398 µM (active). For `COCCn1c(=O)c(-c2ccccc2)nc2cnc(Nc3ccccc3)nc21`, the AC50 was 5.01 µM (active). Consider `N#C/C(=C\c1c[nH]c2ccccc12)C(=O)c1ccc(O)c(O)c1`, for which the concentration at half-maximal activity (AC50) was 1.26 µM (active). As for `O=S(=O)(c1ccccc1)N1CCC2(CCN(C(c3ccccc3)c3ccccc3)CC2)CC1`, the “activity, negative = inhibition” value was -19.9%. On the same count and under the same terms, for `Cc1nc2ccccc2n1CC(=O)N/N=C\c1ccccn1` the value was -28.3%; for `O=C1NC(=O)C(c2ccccc2)(c2ccccc2)N1`, -10.8%. With `O=C(COC(=O)c1ccccc1Nc1cccc(C(F)(F)F)c1)NCc1ccco1`, the AC50 is 5.01 µM (active). In the case of `CO[C@H]1OC[C@@]2(C)[C@@H]3C4=C(CN2C(=O)OC(C)(C)C)[C@H](C)[C@H](CO)[C@H](CO)[C@H]4CC[C@H]13`, the “activity, negative = inhibition” value is -18.6%.

In the case of `c1ccc(CSc2nnc3c4ccccc4c4ccccc4c3n2)cc1`, the AC50 was 0.2 µM (active). Take `CCOC(=O)CCCc1c[nH]c2ccccc12`: the AC50 was 2.51 µM (active).

For the compound `Cc1cccc(N=C2NN=C(c3ccc4c(c3)OCCO4)CS2)c1`, the AC50 is 14.1 µM (active). On to `C#CCCCO/N=C1/C[C@@H](O)[C@@H](O)[C@@H]2[C@H]3C(=O)N(c4ccc(F)cc4F)C(=O)[C@@H]3CC[C@@H]12`, for which the activity, negative = inhibition is 5.29% [at 11.4 µM].

Consider `Cc1cc(C)c(Cn2cnc(-c3ccc([N+](=O)[O-])cc3)c2)c(C)c1`, for which the AC50 is 15.8 µM (active).

With `Cc1c(CCO)c(=O)n(C)n1C(=O)c1ccc(F)cc1`, the “activity, negative = inhibition” value was 12.2%. Turning to `Cc1nn2c3c(cnc2c1-c1ccccc1)C(=O)CC(c1ccccc1)C3` (stereo unspecified), the AC50 is 3.16 µM (active). Turning to `CCn1c(=O)c2[nH]c(-c3ccccc3)nc2n(CC)c1=O`, the AC50 is 1 µM (active). For the compound `CCCCN=c1sc(C(=O)OC)cc(=O)n1CCCC`, the AC50 is 0.251 µM (active). The same measure, in the same setting: to `COc1ccc(-n2c(=O)c(C)nc3cnc(N4CCNCC4)nc32)cc1` belongs 15.8 µM (active). The same measure, in the same setting: to `Cc1cnc(CNc2ccnc(-c3cccc(NS(C)(=O)=O)c3)n2)cn1` belongs 20 µM (active). The same measure, in the same setting: to `CC(C)OC(=O)C(C)(C)Oc1ccc(C(=O)c2ccc(Cl)cc2)cc1` belongs 5.01 µM (active).

On to `N#CCCn1c(=O)c(-c2ccccc2)nc2cnc(Oc3cccc(Cl)c3)nc21`, for which the AC50 was 2.51 µM (active). Take `c1ccc(-c2nc(-c3cccs3)[nH]c2-c2ccccc2)cc1`: the AC50 is 1 µM (active). On to `CCCCNC(=S)NNC(=O)c1csc2c1CCC(C)C2` (stereo unspecified), for which the AC50 is 14.1 µM (active). With `CSC(N)=NCCC[C@@H](N)C(=O)O`, the “activity, negative = inhibition” value was -1.68%. As to `COc1ccc(-c2nnn(Cc3nc(N)nc(N4CCOCC4)n3)n2)cc1OC`, the “activity, negative = inhibition” value is -27.8%. As to `Clc1ccccc1-c1ccc2ncnc(N3CCNCC3)c2c1`, the AC50 was 2 µM (active).

Take `Nc1c(C(=O)NCc2ccccc2)sc2nc3c(cc12)C(=O)CCC3`: the AC50 (usually the concentration at which the activity in the assay is half-maximal) is 20 µM (active). Same read-out and setting: for `CC1(C)CC(O)CC(C)(C)N1CC(O)COCCOc1ccc(Br)cc1` (stereo unspecified) the value was “inactive”. On the same count and under the same terms, for `COC(=O)c1c(NC(=O)Cn2cc([N+](=O)[O-])cn2)sc2c1CCC2` the value was 1.26 µM (active). On to `Cc1nn(-c2ccc(Cl)cc2)c2sc(C(=O)c3c(N)n(C)c(=O)n(C)c3=O)cc12`, for which the “activity, negative = inhibition” value is -17.7%. `NC(=O)c1nnn(Cc2cc(Cl)c(C(=O)c3ccc(Cl)cc3)c(Cl)c2)c1N`: the activity, negative = inhibition is -2.19% [at 2.29 µM]. The same measure, in the same setting: to `CCCS(=O)(=O)N1CCCC(C(=O)NCCCN2CCN(c3ccccc3F)CC2)C1` (stereo unspecified) belongs 18.4%; to `Cn1ncc([N+](=O)[O-])c1C(=O)N1CCOCC1`, 10.7%; to `COc1ccc(S(=O)(=O)N2CCC[C@H]2C(=O)NC2=NCCS2)cc1`, -24.4%. Same read-out and setting: to `CC(C)=CCC/C(C)=C/CO/N=C1/C[C@@H](O)[C@@H](O)[C@@H]2[C@@H]3C(=O)N(Cc4ccccc4)C(=O)[C@H]3CC[C@@H]12` belongs 4.86% [at 11.4 µM]. `CC(=O)/C=C/c1ccc2ccccc2n1`: the AC50 is 2.51 µM (active). Consider `Cc1nc2ncnn2c(C)c1CCC(=O)Nc1ccc(S(=O)(=O)N2CCCCCC2)cc1`, for which the “activity, negative = inhibition” value was -36%. `O=c1cnc2cnc(N3CCOCC3)nc2n1C[C@H]1CCCO1`: the half-maximal activity concentration (AC50) is 10 µM (active). Take `CC(C)(C)C(=O)N(CCN(C(=O)C(C)(C)C)c1ccccc1)c1ccccc1`: the “activity, negative = inhibition” value is -6.47%. Same read-out and setting: to `COc1ccccc1CN1CC2(CCN(C(=O)c3cnccn3)CC2)C1` belongs 13.8%; to `COc1ccc([N+](=O)[O-])cc1NC1C2CC3CC(C2)CC1C3` (stereo unspecified), -13.9%. Regarding `CC[N+](CC)(CC)CC(=O)Nc1c(C)cccc1C`, the “activity, negative = inhibition” value was 1.71%. For the compound `CN(C)C(CNC(=O)NC1CCCCC1)c1cccnc1` (stereo unspecified), the “activity, negative = inhibition” value was -32.9%. In the case of `CSc1ccccc1NC(=O)CSCc1ccc(C)cc1`, the AC50 is 7.08 µM (active).

As for `O=S(=O)(O)c1cc(O)c2c(N=Cc3ccccc3O)cc(S(=O)(=O)O)cc2c1`, the activity, negative = inhibition is -23.7% [at 2.29 µM]. The same measure, in the same setting: for `C[N+](C)(N)Cc1csc(-c2ccc(Cl)cc2)n1` the value was -4.22% [at 2.29 µM]. In the case of `NC(=O)/C(=N\OC(=O)c1ccco1)c1nc(-c2ccc(Br)cc2)cs1`, the half-maximal activity concentration (AC50) was 0.447 µM (active).
